RORgamma inh – inhibitors of mouse ROR gamma transcriptional activity; P51450; Drosophila S2 Gal4-RORgamma UAS-luciferase reporter, 20 h; Potency, µM (doses to about 53.6 µM), without a hit: at the top dose activity change, negative = inhibition, actives largely listed as inhibitors; 5.4% of 310,000 active; AID 2551; also: % is scaled to controls: 0 for no effect and ±100 for the full control effect; nearly all actives have a fitted effect of over 60% in size
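A Gal4/UAS one-hybrid system in insect cells: metallothionein-promoter Gal4–ROR gamma fusion plus Photinus luciferase reporter. Copper sulfate 700 uM final, 20 hr ambient incubation, luminescent detection after 10 min with reagent.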
GLP-1R inv ag – inverse agonists of human GLP-1 receptor; P43220; HEK293 GLP-1R CRE-luciferase, luminescence, 24 h; GLP-1R form is constitutively active; Potency, µM (series often up to 38.3 µM), for the others: top-dose activity change, negative = inhibition, usual class: inhibitors; 1.6% of 410,000 active; also: % is scaled to controls: 0 for no effect and ±100 for the full control effect; nearly all actives have a fitted effect of over 55% in size
Target sequence (P43220 whole entry, looked up): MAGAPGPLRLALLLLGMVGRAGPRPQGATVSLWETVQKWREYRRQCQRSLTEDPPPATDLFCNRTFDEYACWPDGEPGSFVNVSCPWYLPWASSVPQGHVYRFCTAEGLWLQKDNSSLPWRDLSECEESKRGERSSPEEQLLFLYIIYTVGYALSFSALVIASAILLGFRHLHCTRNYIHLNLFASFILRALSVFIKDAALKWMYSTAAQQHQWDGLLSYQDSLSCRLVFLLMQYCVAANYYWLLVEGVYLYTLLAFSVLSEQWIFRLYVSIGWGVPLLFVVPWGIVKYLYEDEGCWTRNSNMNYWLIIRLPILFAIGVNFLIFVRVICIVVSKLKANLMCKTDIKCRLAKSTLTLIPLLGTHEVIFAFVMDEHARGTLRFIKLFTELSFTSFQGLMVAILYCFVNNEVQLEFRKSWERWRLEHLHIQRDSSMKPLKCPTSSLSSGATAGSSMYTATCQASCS
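Inverse agonism was detected as reduced cAMP-driven luciferase luminescence after 24 h compound treatment. The cells were HEK293 clones expressing constitutively active human GLP-1R with the reporter. Reporter-only and GPR119 cell lines served as counterscreen controls.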
Gal4-VP16 FLuc – Gal4-VP16 reporter inhibition counter-screen; Potency, µM (series often up to 53.6 µM), for inactives: at the highest dose activity, negative = inhibition, hits mostly inhibitors; AID 2546; 3.5% of 310,000 active; Drosophila S2 Gal4-VP16 UAS-luciferase, luminescence, 20 h;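 also: Gal4-VP16 expression switched on by copper sulfate through the metallothionein promoter; % is scaled to controls: 0 for no effect and ±100 for the full control effect; nearly all actives have a fitted effect of over 50% in size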
GLP1R ag – agonists of human GLP-1 receptor; P43220; HEK293 GLP-1R CRE-luciferase, luminescence, 4-6 h; cells express a hypersensitive GLP-1R form; Potency, µM (titrated, usually from 45.6 µM), for inactives: at the highest dose activation, hits mostly activators; 0.007% of 380,000 active; AID 624172; also: % of control where 0% means no effect
GLP1R cytotox – cytotoxicity in counter-screen for GLP-1R inverse agonists; 0.13% of 410,000 active; HEK293 cAMP-luciferase reporter cells, luminescence, 24 h; Potency, µM (highest dose often 38.3 µM), without a hit: top-dose activity change, negative = inhibition, actives largely listed as inhibitors;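 also: loss of luciferase light is scored as toxicity; % is scaled to controls: 0 for no effect and ±100 for the full control effect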
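Seeding density was 200 cells/uL; after overnight-length (12 h) culture, 23 nL compounds went on for 24 h at 37 °C. Readout used a luciferase detection reagent, luminescence taken after 12 min at room temperature.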
Active calls of the source: *; ? = inconclusive; nt = no result given; [ ] = another dose, or the depositor's remark. This is a sample that favours compounds with a hit; in the whole collection about 5.9% have one here. Calls follow the shape of the dose curve; as a rule, active = well fitted curve in the direction sought with a large enough effect; inconclusive = small, poorly fitted or top-dose-only effect, or another doubt; inactive = no such curve, though single readings can be large; an effect the other way counts as inactive or inconclusive. Potency is read from the fitted curve at half-maximal effect.

SMILES	RORgamma inh	GLP-1R inv ag	Gal4-VP16 FLuc	GLP1R ag	GLP1R cytotox
CN1[C@@H]2CC[C@H]1CC(O[C@@H](c1ccccc1)c1ccc(Cl)cc1)C2 (stereo partly specified)	13µM*	nt	14µM*	nt	nt
C=C(C)[C@@H]1CC[C@]2(C(=O)O)CC[C@]3(C)C(CCC4[C@@]5(C)CC[C@H](O)C(C)(C)C5CC[C@]43C)C12 (stereo partly specified)	3.2µM*	-7%	-6%	?	0%
Cc1cccc(-n2c(/C=C/c3c(C)[nH]c4ccccc34)nc3ccccc3c2=O)c1	nt	18%	nt	nt	1%
CCC(C)n1c(O)c(C=NCCN2CCOCC2)c(=O)[nH]c1=S (stereo unspecified)	-11%	4%	1%	-6%	2%
C=C(CN(C)C)C(=O)c1ccc(C)cc1C	nt	?	nt	-13%	10µM*
Cn1nc(C(C)(C)C)cc1C(=O)N1CCCCC1c1cc(C(=O)Nc2ccc(F)c(Cl)c2)no1 (stereo unspecified)	nt	10µM*	nt	-7%	1%
FC(F)(F)c1ccc(Cl)cc1	-5%	nt	-3%	nt	nt
C=C(CC1(C(C)NP(=O)(c2ccccc2)c2ccccc2)CC1)c1ccccc1 (stereo unspecified)	1%	nt	-13%	nt	nt
CCCCC/C=C\C/C=C\C/C=C\CCCCC(=O)NCCc1ccc(O)c(O)c1	-5%	nt	-13%	nt	nt
CCCc1cc2c(n1Cc1cccc(Cl)c1)C(C)C1CN(C(=O)c3ccccc3)C(C)(C(=O)OC)C21 (stereo unspecified)	?	nt	6%	nt	nt
CC(C)(O)C1C2OC(=O)C1[C@]1(O)CC3O[C@@]34C(=O)OC2[C@@]14C (stereo partly specified)	20%	nt	-2%	nt	nt
O=C(N/N=C/c1c(O)n(C2CCCCC2)c(=S)[nH]c1=O)c1ccccc1	5.6µM*	3%	?	0%	-1%
COc1ccc([N+](=O)[O-])c(S(=O)(=O)c2ccc(Cl)cc2)n1	?	?	?	-9%	10µM*
O=C(COc1ccc(S(=O)(=O)N2CCOCC2)cc1)N1CCN(Cc2ccc3c(c2)OCO3)CC1	15%	0%	?	0%	5%
CCN1CCN(S(=O)(=O)c2ccc(Cl)c(C(=O)N(CC)CC(=O)Nc3ccc(OC)cc3)c2)CC1	5.6µM*	-13%	-14%	-1%	2%
CC(C)C1C(=O)O[C@@H]2CCN3CC=C(COC(=O)[C@](C)(O)[C@]1(C)O)[C@H]23 (stereo partly specified)	-31%	nt	-4%	nt	nt
O=C1NC(=O)N(c2ccccc2)C(=O)/C1=C\C=C\c1ccccc1	?	?	10µM*	0%	?
CC(C)C[C@@H](CO)N(Cc1ccccc1)S(=O)(=O)N(Cc1ccccc1)[C@@H](CO)CC(C)C	nt	2.5µM*	nt	-2%	?
Oc1ccc([C@H]2CNCc3c2ccc(O)c3O)cc1O	nt	nt	nt	-5%	nt
COC(=O)[C@@H]1C[C@H]1[C@@H](NP(=O)(c1ccccc1)c1ccccc1)c1ccccc1	10µM*	2%	?	6%	3%
CC(C)c1ccc(N2C(=O)NC(=O)/C(=C/C=C/c3ccco3)C2=O)cc1	-99%	1%	13µM*	2%	-8%
O=C(O)C(Cl)Br (stereo unspecified)	8%	nt	1%	nt	nt
O=c1c(C=NCc2cccs2)c(O)n(C2CCCCC2)c(=O)n1C1CCCCC1	-18%	?	0%	-2%	13%
C/C=C(\C)C(=O)N[C@@H](c1ccccc1)[C@@H](O)C(=O)O[C@H]1C[C@@]2(O)[C@@H](OC(=O)c3ccccc3)C3[C@](C)(C(=O)[C@H](OC(C)=O)C(=C1C)C2(C)C)[C@H](O)C[C@H]1OC[C@@]31OC(C)=O (stereo partly specified)	?	-73%	35µM*	3%	-35%
O=C(N[C@H]1N=C(c2ccccc2F)c2cccc3c2N(CC3)C1=O)c1cc2ccccc2[nH]1	nt	nt	nt	3%	nt
SMILES	RORgamma inh	GLP-1R inv ag	Gal4-VP16 FLuc	GLP1R ag	GLP1R cytotox
CCON=C(CC)C1=C(O)CC(c2c(C)cc(C)cc2C)CC1=O (stereo unspecified)	nt	nt	nt	12%[96 µM]	nt
CCN(CC)C(=O)c1ccc(NC(=O)Nc2ccccc2F)cc1	11µM*	?	?	2%	0%
CCOCCOC(C)=O	0%	nt	5%	-7%[96 µM]	nt
CC(C)(C)OC(=O)N1CC[C@H]1COc1cnc[c]([Sn]([CH3])([CH3])[CH3])c1	?	nt	5%[10 µM]	nt	nt
Cc1ccc(C(=O)Nc2cccc3[nH]c(C(F)(F)F)nc23)cc1	?	8.9µM*	-4%	-1%	?
CO/C1=C\C(C)=C\[C@@H](C)[C@@H](O)[C@@H](C)C/C(C)=C/C=C/[C@H](OC)[C@@H]([C@@H](C)[C@@H](O)[C@H](C)[C@@]2(O)C[C@@H](O)[C@H](C)C(C(C)C)O2)OC1=O (stereo partly specified)	6.3µM*	nt	7.1µM*	nt	nt

Bioassay records from PubChem.
